# Results published in ChEMBL document CHEMBL3988442, “University of Dundee, Small-Polar-MMV Screening Library” (2021).
# Legend:
# [1] = target: T1, Aspartate--tRNA(Asp/Asn) ligase (Mycobacterium tuberculosis (strain ATCC 25618 / H37Rv)) (UniProt P9WFW3); assay: Assay for Asp RNA synthetase-1 from Mycobacterium tuberculosis; assay type: functional; set-up: scale not given: direction of the effect not stated beside the values; conditions: 30 µM; further: in the data most compounds retested in dose-response had high values
# T1 sequence (whole entry): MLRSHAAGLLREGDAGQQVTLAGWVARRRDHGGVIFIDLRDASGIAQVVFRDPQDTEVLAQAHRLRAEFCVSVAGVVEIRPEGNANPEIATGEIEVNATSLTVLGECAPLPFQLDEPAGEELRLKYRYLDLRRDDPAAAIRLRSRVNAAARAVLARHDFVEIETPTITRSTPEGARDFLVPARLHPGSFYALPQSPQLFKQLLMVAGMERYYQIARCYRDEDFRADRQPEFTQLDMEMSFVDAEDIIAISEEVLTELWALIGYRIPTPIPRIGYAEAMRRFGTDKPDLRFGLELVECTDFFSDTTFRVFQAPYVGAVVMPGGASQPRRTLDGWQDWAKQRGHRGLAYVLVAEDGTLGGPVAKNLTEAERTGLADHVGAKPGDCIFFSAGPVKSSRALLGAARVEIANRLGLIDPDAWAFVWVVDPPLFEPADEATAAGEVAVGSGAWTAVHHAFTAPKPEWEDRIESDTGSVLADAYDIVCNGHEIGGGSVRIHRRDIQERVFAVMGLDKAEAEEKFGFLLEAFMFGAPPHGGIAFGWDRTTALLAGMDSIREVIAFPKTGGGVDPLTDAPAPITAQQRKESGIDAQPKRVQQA
# [2] = target: Shiga toxin 2 (Escherichia coli O157:H7) (UniProt P09385+P09386); assay: E. coli 0.157:H7 Shiga Toxin SOP - stx2 screening assay; assay type: functional; set-up: scale not given: direction of the effect not stated beside the values; conditions: 30 µM
SMILES,Percent Effect [1] [%],Percent Effect [2] [%]
CC(C)c1cc(N2CCC(N)CC2)n2nccc2n1,-0.232,19.8
CCn1cc(CN2CCC(c3nnc(CN(C)C)n3CC)CC2)cn1,-2.35,-57.2
CCCOCCCNc1nccc(-c2cn(C)nc2C)n1,-3.96,18.1
O=C(CCn1cccn1)N1C[C@@H]2CC[C@H](C1)N(Cc1ccccn1)C2=O,0.301,3.51
c1cnnc(N2CCCC2CNCc2nc3ccccc3o2)c1 (configuration not stated),7.18,-25.7
NC(=O)c1csc(C(=O)N2CCCCC2Cn2cccn2)c1 (configuration not stated),-1.92,6.89
CC(C)c1nc(CN(C)C2CCN(CCNS(C)(=O)=O)C2)no1 (configuration not stated),0.0463,-26.6
Cc1nc(O)c2nnn(C[C@H]3CCCN3C(=O)CCC3CCCC3)c2n1,2.01,13
CN(C)C(=O)COC[C@]12COC[C@H]1CN(CC1CCC1)C2,-8.17,-9.5
Cc1cnn(CCNCC(O)COc2ccc(Cl)cc2)c1 (configuration not stated),-2.57,-37.4
CC1CN(C(=O)NCCCn2cncn2)CCO1 (configuration not stated),-7.24,31.5
Cc1cc(C(=O)N2CC[C@@H]3CN(S(C)(=O)=O)CCO[C@@H]3C2)c(C)o1,2.19,1.92
Cc1csc(CNC(=O)Nc2cc(C(F)(F)F)c[nH]c2=O)n1,-5.12,8.58
O=C(NCCNc1ncccn1)N1CCSCC1,-0.235,17.7
O=C(NC1CC1)[C@H]1C[C@H]2OCC[C@H]2N(CC2CCOCC2)C1,4.28,-17.4
CN(C)S(=O)(=O)N1C[C@H](Oc2cccnc2)[C@H]2OCCC[C@H]21,2.32,-12
CC(C)C(NC(=O)NCC1(CO)CC1)c1nnc2n1CCC2 (configuration not stated),-3.28,19.7
O=C(c1ccn(-c2cccc(Cl)c2)n1)N1CCN(C2CC2)CC1,-1.64,20.3
CC(=O)c1cccc(S(=O)(=O)N2CSCC2C(=O)NCC(F)(F)F)c1 (configuration not stated),-1.82,-13.6
CS(=O)(=O)NC[C@]12COC[C@H]1CN(C(=O)C1CCCCC1)C2,7.93,-3.53
Cc1cnc(CN2CCCC2c2noc(C)n2)cn1 (configuration not stated),0.514,4.6
N#CC1(C(=O)N2CCN(Cc3cscn3)CC2)CCCC1,-0.171,9.21
c1coc(-c2noc(CN3CC(n4cccn4)C3)n2)c1,-3.52,24.7

SMILES,Percent Effect [1] [%],Percent Effect [2] [%]
CN(C)CC(=O)N1C[C@H]2CCC[C@@]2(COc2ccccn2)C1,1.75,13.5
O=C1NCCN1C1CCCN(Cc2nnc(-c3ccc(F)cc3)o2)C1 (configuration not stated),-2.77,-40.1
COc1ccc(CCN2CCCC2Cn2nc(C)nc2C)cc1 (configuration not stated),-3.2,-22.5
Cc1ncsc1-c1nnc(C2CCN(CC3CCCCC3)CC2)o1,-2.81,-22.2
CO[C@H]1CCN(S(=O)(=O)c2cn(C)cn2)[C@H]1Cc1cccnc1,-0.175,-10.2
Cn1cc(N2CCCC(NCc3cccc4c3OCCCO4)C2)cn1 (configuration not stated),2.49,22.1
Cn1cc(C(=O)NCC2CCN(C(=O)NCC(F)(F)F)CC2)cn1,2.43,-39.4
O=C(c1ccoc1)N1CCC2(CC1)C(=O)Nc1ccccc12,-1.51,-2.64
CN(C)C(=O)COC[C@]12COC[C@H]1CN(Cc1ccoc1)C2,-2.38,-7.04
Cc1ccc(-c2nc(CN3CCC(C(=O)N(C)C)CC3)cs2)o1,4.21,-24.2
CCn1nc(C)c2nc(C(C)C)nc(N3CCCCC3)c21,8.83,-36.2
Cc1cnn(CC2CCCN2C(=O)Cc2n[nH]c3ccccc23)c1 (configuration not stated),-2.71,12.2
O=C(NCCOc1cccc(Cl)c1)C1CC(=O)N(CC2CC2)C1 (configuration not stated),0,-10.5
CN(C(=O)c1cccc(C(=O)NCC(F)(F)F)c1)c1ccccc1,-2.65,-62.9
CCC(=O)N1Cc2nccn2CC(CN(C)Cc2cccnc2)C1 (configuration not stated),7.49,-5.95
CNC(=O)CCc1cc(C)nc(C2CCCN2)n1 (configuration not stated),7.7,9.84
CCN(CC(=O)NC)S(=O)(=O)N1CCCCCC1,1.14,6.63
Cn1cc(CN2CCCN(C(=O)c3cn4ccccc4n3)CC2)cn1,1.48,-25.9
CCc1nc(C2CCCN(C(=O)CN(C)S(C)(=O)=O)C2)no1 (configuration not stated),-3.98,-6.61
CC(NC(=O)Cn1cccn1)c1ccc2c(c1)OCCCO2 (configuration not stated),-2.88,-69
CC(C)CN1CCC(c2nc3c([nH]2)CC(C)(C)CNC3=O)C1 (configuration not stated),1.44,-12.2
CCc1ccc(S(=O)(=O)Nc2cc(C(=O)O)c(F)cc2F)s1,-4.19,-16.1
O=C1CCCCN1c1cccc(CNC2CCCC2)c1,-0.259,18
